The values that follow come from PubChem BioAssay AID364 (The Scripps Research Institute Molecular Screening Center, 2006).

SMILES strings stand for the structures. Screen size: about 3,300 compounds; about 50 (2%) were called active.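 Rule for the calls: active = concentration giving half-maximal inhibition at or below 20 micromolar; inactive = half-maximal concentration above 20 micromolar, or not dose tested.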 A selection follows. Potency and affinity values are given separately.

The assay can be described thus: cytotoxicity toward Jurkat T cells, primary screen, cell-based, Jurkat E6.1, NIH starter set (AID 364).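 Note: 100% = cells treated with 4 µM doxorubicin.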 The settings on record: Jurkat E6.1 viability, ATP luminescence, 48 h; at 4 µM; stronger effect = higher value.
As for `Cc1cc(=O)oc(C)c1C(=O)NC12CC3CC(CC(C3)C1)C2`, the inhibition was 0.6% (inactive).

Regarding `COc1ccc2c(c1OC)C(=O)OC2C1c2c(cc3c(c2OC)OCO3)CCN1C` (stereo unspecified), the inhibition was 2.6% (inactive).

As for `O=C(O)CC(C(=O)OCC1CCCO1)N1CCOCC1` (stereo unspecified), the inhibition is 11.6% (inactive).

`COc1nc(N(C)S(=O)(=O)c2ccc(C)cc2)nc(C)c1Cl`: the inhibition was 2.3% (inactive).

Turning to `COc1cccc(OC)c1-c1nn2c(-c3ccco3)nnc2s1`, the inhibition is -5.6% (inactive).

In the case of `Cc1ccc2[nH]c(CCN(C)C)c(CC#N)c2c1`, the inhibition was -1% (inactive).

With `CC(=O)Nc1ccc(Oc2ccc3nc(C)[nH]c3c2)cc1`, the inhibition is 6.6% (inactive).

Turning to `Cn1c(=O)n(C)c2cc(C(=O)c3ccccc3)ccc21`, the inhibition is -1.7% (inactive).

For the molecule `CCC(=O)Nc1nc(C)c(Oc2ccccc2)c(=O)[nH]1`, the inhibition was -13.8% (inactive).

For `Cn1c(=O)oc2cc(C(=O)c3ccccc3)ccc21`, the inhibition was -2.2% (inactive).

Turning to `CN1CCc2c(sc3ncn4nc(-c5ccccc5O)nc4c23)C1`, the inhibition was 2.9% (inactive).

As for `CSc1cc(C)nc(N(C)C(C)=O)n1`, the inhibition was -4.8% (inactive).

For the molecule `CC1(c2cnc(Nc3ccccc3)s2)CCC(=O)O1` (stereo unspecified), the inhibition was 3.7% (inactive).

`CC1CN(c2oc(-c3ccccc3Cl)nc2C#N)CC(C)O1` (stereo unspecified): the inhibition was -11.7% (inactive).

Consider `COc1ccc(/C(O)=C2/C(=O)C(=O)N(CCCN(C)C)C2c2ccccc2)cc1Cl` (stereo unspecified), for which the inhibition is 9.5% (inactive).

Turning to `COc1cccc(C2/C(=C(\O)c3ccc4c(c3)OCCO4)C(=O)C(=O)N2CCCN(C)C)c1OC` (stereo unspecified), the inhibition is -10.5% (inactive).

Consider `C=CCn1cnc2c(c1=O)c1nc3ccccc3nc1n2-c1ccc(Cl)cc1`, for which the inhibition was -1.6% (inactive).

On to `CCCCOC(=O)CSC1=C(C#N)C(c2ccc3c(c2)OCO3)CC(=O)N1` (stereo unspecified), for which the inhibition was 6.5% (inactive).

For the molecule `CCCOC(=O)CSC1=C(C#N)C(c2ccc3c(c2)OCO3)CC(=O)N1` (stereo unspecified), the inhibition was 29.3% (inactive).

Regarding `CSc1nc2[nH]c3c(c2c2nnnn12)CCCC3`, the inhibition is 1.2% (inactive).

For the molecule `CC(=O)Nc1cccc(NC(=O)CSc2nc(C)c(C)c(C)c2C#N)c1`, the inhibition was -4.8% (inactive).

In the case of `COc1cc(C2C3C(=O)N(c4ccc(F)cc4)C(=O)C3ON2c2ccccc2)ccc1O` (stereo unspecified), the inhibition is 2.1% (inactive).

Turning to `COc1cccc(Cn2c(NCC(C)C)nc3c2c(=O)n(C)c(=O)n3C)c1`, the inhibition was 10.8% (inactive).

With `CCCCNc1nc2c(c(=O)n(C)c(=O)n2C)n1Cc1cccc(OC)c1`, the inhibition was 35.2% (inactive).

Regarding `CN(C)CCNC(=O)C12CC3(C)CC(C)(CC(C)(C3)C1)C2`, the inhibition is -4.1% (inactive).

`CCOc1cccc(NC(=O)C2CC(=O)NC(=Nc3ccccc3)S2)c1` (stereo unspecified): the inhibition is 15.4% (inactive).

In the case of `Cn1c(=O)[nH]c(=O)c2c1nc(Br)n2CCSc1nnnn1-c1ccccc1`, the inhibition is -0.6% (inactive).

For `ClC(Br)=C(n1cnc2ccccc21)n1cnc2ccccc21`, the inhibition is 3.1% (inactive).

`CC(=O)CCn1c(=O)n(CCC(C)=O)c(=O)n(CCC(C)=O)c1=O`: the inhibition was 4% (inactive).

As for `CN1CCN(C2=Nc3ccccc3Oc3ccc(Cl)cc32)CC1`, the inhibition is 2.6% (inactive).

As for `Clc1ccc2c(c1)C(N1CCNCC1)=Nc1ccccc1O2`, the inhibition was 2.2% (inactive).

Take `CC(C)CNC(=O)c1c(N)n(/N=C/c2cccnc2)c2nc3ccccc3nc12`: the inhibition was -0.2% (inactive).

As for `COc1cccc(C2C(C(=O)c3sc(C)nc3C)=C(O)C(=O)N2CCN2CCOCC2)c1OC` (stereo unspecified), the inhibition was 3.5% (inactive).

As to `CN(C)c1oc(-c2cccs2)nc1C#N`, the inhibition was 5.5% (inactive).

Regarding `COc1ccc(-n2c(=O)c3c4c(sc3n3c(C)nnc23)CC(C)CC4)cc1` (stereo unspecified), the inhibition is -5% (inactive).

For `COc1ccc(Nc2nc(Nc3ccc(OC)cc3)nc(-n3[nH]c(=O)c(C)c3C)n2)cc1`, the inhibition was 4.5% (inactive).

`COc1ccc(Nc2cc(C)nc3ccccc23)cc1`: the inhibition is 6.3% (inactive).

For the molecule `Cc1[nH]c2ccc(F)cc2c(=O)c1SC(F)(F)C(F)C(F)(F)F` (stereo unspecified), the inhibition is 1.9% (inactive).

In the case of `COc1ccc(C(=O)c2oc3nc(C)cc(C)c3c2N)cc1`, the inhibition is -3.3% (inactive).

Turning to `C=CCn1c(SCc2c(F)c(F)c(F)c(F)c2F)nc(O)cc1=O`, the inhibition is -3.4% (inactive).

With `CC(C)C(C(=O)Nc1ncn[nH]1)N1C(=O)c2ccccc2C1=O` (stereo unspecified), the inhibition is 1% (inactive).

One may read the inhibition as the drop in the measured response relative to a control, in per cent.
